Data: PubChem BioAssay
Results filed as inconclusive are left out. For some assays here: Results with a measured potency or affinity are listed apart. The source made the active and inactive calls. No stated cut-off is given here; in the data, active means fluorescence slope change above about 50%; inconclusive means mostly about 31% to 49%; inactive means weaker than that.

How the values were obtained:
[1] = target: ATP-dependent translocase ABCB1 (Homo sapiens) (UniProt P08183); experiment: P-glycoprotein substrate transport blockade – cell-based (AID 377); conditions: MDR1-expressing cells, fluorescent substrate accumulation slope; stronger effect = higher value; concentration not given here
Chain of ATP-dependent translocase ABCB1 (Homo sapiens) (P08183 whole entry, looked up): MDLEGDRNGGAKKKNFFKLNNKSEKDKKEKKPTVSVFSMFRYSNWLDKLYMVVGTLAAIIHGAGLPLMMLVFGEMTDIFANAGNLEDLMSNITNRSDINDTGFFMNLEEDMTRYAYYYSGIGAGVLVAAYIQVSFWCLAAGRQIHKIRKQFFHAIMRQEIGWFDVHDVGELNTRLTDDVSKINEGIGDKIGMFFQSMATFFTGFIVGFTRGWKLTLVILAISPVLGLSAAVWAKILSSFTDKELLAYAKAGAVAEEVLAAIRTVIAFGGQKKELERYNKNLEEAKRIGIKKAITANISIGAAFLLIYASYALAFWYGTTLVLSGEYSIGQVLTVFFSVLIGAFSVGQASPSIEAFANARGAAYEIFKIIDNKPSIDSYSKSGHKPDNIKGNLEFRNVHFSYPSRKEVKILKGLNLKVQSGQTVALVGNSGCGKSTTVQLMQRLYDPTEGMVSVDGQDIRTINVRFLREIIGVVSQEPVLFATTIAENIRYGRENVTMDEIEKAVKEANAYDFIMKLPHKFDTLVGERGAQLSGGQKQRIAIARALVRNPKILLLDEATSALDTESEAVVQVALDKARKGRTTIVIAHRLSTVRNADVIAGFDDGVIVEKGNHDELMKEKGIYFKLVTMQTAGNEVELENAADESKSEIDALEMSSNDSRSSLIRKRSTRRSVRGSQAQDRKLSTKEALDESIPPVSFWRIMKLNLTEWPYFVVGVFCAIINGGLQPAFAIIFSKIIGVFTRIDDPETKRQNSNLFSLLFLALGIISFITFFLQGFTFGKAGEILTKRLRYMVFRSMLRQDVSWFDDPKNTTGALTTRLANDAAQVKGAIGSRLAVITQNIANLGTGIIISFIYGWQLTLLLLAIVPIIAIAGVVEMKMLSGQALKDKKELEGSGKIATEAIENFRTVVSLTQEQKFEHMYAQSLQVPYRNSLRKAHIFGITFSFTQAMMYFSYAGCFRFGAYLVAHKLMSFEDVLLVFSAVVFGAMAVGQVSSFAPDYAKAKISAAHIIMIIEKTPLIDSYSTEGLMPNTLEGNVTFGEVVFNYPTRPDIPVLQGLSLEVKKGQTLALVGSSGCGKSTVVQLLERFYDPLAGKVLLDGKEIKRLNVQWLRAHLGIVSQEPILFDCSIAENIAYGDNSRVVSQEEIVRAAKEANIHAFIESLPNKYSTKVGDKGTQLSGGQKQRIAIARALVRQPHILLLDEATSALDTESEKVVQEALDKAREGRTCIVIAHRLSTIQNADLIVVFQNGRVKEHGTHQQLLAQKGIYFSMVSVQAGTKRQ

[2] = blockers of polyQ-driven CASP3 activation – cell-based (AID 1583); conditions: polyglutamine-induced caspase-3 activation, cell assay; stronger effect = higher value;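 tested at 10 µM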
[3] = yeast 75Q aggregation reduction – 75Q-TubU reporter (AID 1593); conditions: Yeast 75Q polyglutamine aggregation reporter
[4] = restoration of touch response, mutant HTT neurons – whole organism, C. elegans mechanosensory neurons, N-terminal huntingtin (AID 1599); conditions: C. elegans polyQ-huntingtin mechanosensory neurons, stronger effect = higher value
[5] = blockers of cytochrome c efflux from mitochondria – biochemical, purified mitochondria (AID 1603); conditions: stronger effect = lower value;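 further: mouse liver mitochondria challenged with calcium chloride; signal normalized to the plate average as 100%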
[6] = polyglutamine aggregate formation blockers (AID 1604); conditions: polyglutamine-induced protein aggregation inhibition assay; stronger effect = higher value; tested at 2.5 µM

Row | SMILES | fluorescence slope change [1] | inhibition [2] | score [3] | rescue above control [4] | cytochrome c release ratio [5] | inhibition of aggregation [6]
1 | Cc1oncc1C(=O)Nc1ccc(C(F)(F)F)cc1 | 12.9% (inactive) | -21.8% | 0.42 | -2.16 | 1.42 | 51%
2 | Nc1ccc(S(=O)(=O)NC(=O)c2ccccc2)cc1 | 30% (inactive) | 20.3% | 1.2 | -4.53 | 0.95 | 47.9%
3 | CCn1cc(C(=O)O)c(=O)c2cc3c(cc21)OCO3 | 56.5% (active) | -14.8% | 1.16 | – | 0.82 | 74.7%
4 | NC(=NCCCCCCN=C(N)/N=C(\N)Nc1ccc(Cl)cc1)/N=C(\N)Nc1ccc(Cl)cc1 | 250% (active) | 66.8% | 0.16 | 0 | 12.9 | 79.3%
5 | NNc1nncc2ccccc12 | 71.4% (active) | 24% | 1.45 | -2.16 | 0.9 | -30.3%
6 | CC(=O)OC(C)C[N+](C)(C)C (configuration not stated) | -0.2% (inactive) | – | – | – | – | –
7 | CCN(CC)CCOC(=O)C(c1ccccc1)C1CCCCC1 (configuration not stated) | 89.7% (active) | 14.6% | 1.92 | 0.94 | 1.03 | 6.35%
8 | CN(C)CCC=C1c2ccccc2C=Cc2ccccc21 | 73% (active) | -2.52% | 1.44 | 5.55 | 1.17 | 84.1%
9 | CN1CCN2c3ccccc3Cc3ccccc3C2C1 (configuration not stated) | 67.1% (active) | -9.95% | 1.13 | 36.1 | 0.7 | 60.7%
10 | CC1CCc2cc(F)cc3c(=O)c(C(=O)O)cn1c23 (configuration not stated) | 50.2% (active) | 4.46% | 1.12 | -5.46 | 1.29 | 44.4%
11 | COc1cc(C(=O)OCCCN2CCCN(CCCOC(=O)c3cc(OC)c(OC)c(OC)c3)CC2)cc(OC)c1OC | 100% (active) | – | – | – | – | –
12 | CCN(CC)CCNC(=O)c1cc(Br)c(N)cc1OC | 8.5% (inactive) | 15.4% | 1.41 | 5.76 | 0.92 | 24.2%
13 | Cc1cc2cc3c(C)cc(=O)oc3c(C)c2o1 | 18.1% (inactive) | -5.8% | 0.49 | – | 1.2 | 74.1%
14 | COC(=O)[C@H]1[C@H]2C[C@@H]3c4[nH]c5cc(OC)ccc5c4CCN3C[C@H]2C[C@@H](OC(=O)c2cc(OC)c(OC)c(OC)c2)[C@@H]1OC | 51.8% (active) | -42.7% | 1.16 | -12.7 | 1.46 | 63.2%
15 | CN1CCC(=C2c3ccccc3Sc3ccccc32)CC1 | 107% (active) | -31.4% | 1.33 | – | 1.44 | 88.8%
